# Data reported in publication PMC4336329 (PLoS ONE, 2015).
# In all, about 310,000 compounds went through this assay and about 14,000 (4.5%) showed an effect of 50% or more. The effect is printed as a negative number. The entries come from a sample that favours strong results as a whole.
# Target: human ether-à-go-go-related gene (hERG) potassium channel (human, UniProt Q12809)
# Experiment: primary screen, population patch clamp on CHO cells stably expressing hERG; higher = less effect of the substance
# 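Also: peak tail current of the secondary pulse compared with the same well before compound.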
# human ether-à-go-go-related gene (hERG) potassium channel, sequence (Q12809 whole entry, looked up): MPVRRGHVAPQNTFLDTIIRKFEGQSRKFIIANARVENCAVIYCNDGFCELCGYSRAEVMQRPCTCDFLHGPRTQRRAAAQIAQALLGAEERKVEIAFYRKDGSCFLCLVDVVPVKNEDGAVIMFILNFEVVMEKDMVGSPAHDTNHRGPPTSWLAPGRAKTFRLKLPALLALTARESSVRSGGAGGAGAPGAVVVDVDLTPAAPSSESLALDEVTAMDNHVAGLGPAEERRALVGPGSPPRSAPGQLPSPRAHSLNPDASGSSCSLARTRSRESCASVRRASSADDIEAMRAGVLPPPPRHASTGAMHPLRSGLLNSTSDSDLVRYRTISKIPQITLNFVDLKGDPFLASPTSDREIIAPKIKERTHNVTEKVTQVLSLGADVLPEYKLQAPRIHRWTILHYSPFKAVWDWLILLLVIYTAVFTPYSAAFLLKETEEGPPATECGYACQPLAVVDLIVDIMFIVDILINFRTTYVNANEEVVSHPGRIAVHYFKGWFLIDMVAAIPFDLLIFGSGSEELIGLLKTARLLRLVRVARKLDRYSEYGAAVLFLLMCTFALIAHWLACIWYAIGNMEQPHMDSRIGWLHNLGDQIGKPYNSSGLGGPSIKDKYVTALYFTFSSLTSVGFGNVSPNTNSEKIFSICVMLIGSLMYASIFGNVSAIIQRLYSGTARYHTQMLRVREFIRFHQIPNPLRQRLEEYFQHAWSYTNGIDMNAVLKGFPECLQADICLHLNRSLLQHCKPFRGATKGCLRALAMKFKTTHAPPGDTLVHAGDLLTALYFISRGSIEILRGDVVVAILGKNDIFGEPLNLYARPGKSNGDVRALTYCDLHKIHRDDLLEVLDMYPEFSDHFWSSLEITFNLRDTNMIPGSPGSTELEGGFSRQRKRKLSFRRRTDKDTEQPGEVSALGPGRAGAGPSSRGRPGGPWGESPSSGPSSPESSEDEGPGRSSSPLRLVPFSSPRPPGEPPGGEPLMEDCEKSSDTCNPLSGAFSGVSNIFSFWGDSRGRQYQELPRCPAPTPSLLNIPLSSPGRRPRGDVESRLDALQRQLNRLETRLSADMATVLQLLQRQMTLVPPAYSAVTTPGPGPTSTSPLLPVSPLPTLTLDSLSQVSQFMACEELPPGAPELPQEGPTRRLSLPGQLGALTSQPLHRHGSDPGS
row,SMILES,"hERG current change (%, negative = inhibition) at 10uM [%]"
1,Fc1cccc(CSc2ccc3nnc(-c4cccnc4)n3n2)c1,-69
2,COc1cc(CCN2C(=O)N[C@@H](CCc3ccccc3)C(C(C)=O)=C2C)cc(OC)c1OC,-12.6
3,COc1ccc(Br)cc1CN1CCN(Cc2c[nH]c3ccccc23)CC1.O=C(O)C(=O)O,-29.2
4,CC(C(=O)OCC(=O)c1cccc([N+](=O)[O-])c1)N1C(=O)C2C3CCC(C3)C2C1=O (centres unmarked),2.55
5,N/C(Cc1ccc([N+](=O)[O-])cc1)=N\OC(=O)c1ccc2ccccc2c1,2.02
6,Cc1cccc(C(=O)NCCNC(=O)c2cccnc2)c1,18.6
7,CCOC(=O)C1(CC2CC2)CCN(Cc2ccc(C(=O)OC)cc2)CC1,-57
8,CCN1CCN(c2cc(C)c3cc(NC(=O)c4ccc(Br)o4)ccc3n2)CC1,-56
9,Cc1cc(C)c2c(N)c(C(=O)c3cccc(Cl)c3)sc2n1,1.67
10,CCOC(=O)N1CCN(C(=O)/C(=C/c2cccc3ccccc23)NC(=O)c2ccc(OC)cc2)CC1,-50.9
11,Cc1ccccc1CC1(CO)CCCN(C(=O)c2cccc(Cl)c2)C1 (centres unmarked),1.01
12,CN(C)c1ccc(C(=S)N2CCCCC2)cc1,8.24
13,O=c1nc2ccc(Cl)cn2c2ccc(S(=O)(=O)N3CCCCC3)cc12,-0.392
14,CN(CCCOc1ccccc1Br)Cc1ccccc1,-22.1
15,O=c1[nH]cnc2c1nc(SCc1ccccc1)n2C1OC(CO)C(O)C1O (centres unmarked),-2.32
16,COc1ccc(N2CCN(Cc3nc(N)nc(N4CCCc5ccccc54)n3)CC2)cc1,-27.9
17,COc1ccc(CN2CCN(c3ccccn3)CC2)c(OC)c1,-75.9
18,COc1ccc(CCNC(=O)C(NS(=O)(=O)c2ccc3c(c2)CCN3C(C)=O)C(C)C)cc1OC (centres unmarked),25.1
19,COc1ccc(CNC(=O)c2cc(-c3ccc(OC)c(OC)c3)on2)cc1,6.84
20,O=C1CN(C(=O)CSc2ccc(-c3ccc(F)cc3)nn2)c2ccccc2N1,-42.5
21,Cc1ccc(-n2cc(CNC(C)Cc3cnccn3)c(-c3cccc(C)c3)n2)cc1 (centres unmarked),-73.8
22,O=C(CSc1nnc(Cc2ccsc2)o1)c1ccccc1,-16.7
23,CCC1CCCCN1CCCNC(=O)CC1Oc2ccc(C)cc2NC1=O (centres unmarked),-7.95
24,O=C(O)c1cccc2c1C(=O)c1ccccc1C2=O,19.7

row,SMILES,"hERG current change (%, negative = inhibition) at 10uM [%]"
1,Cc1ccc2nc(CSc3nnc(-c4ccco4)o3)cc(=O)n2c1,-64.9
2,CC(C(=O)Nc1cccc([N+](=O)[O-])c1)N1CCN(C/C=C/c2ccccc2)CC1 (centres unmarked),-75.6
3,CCN(CC)CCN(Cc1cc2ccc(C)c(C)c2[nH]c1=O)C(=S)NCc1ccco1,-51.4
4,CCC(=O)N1C(Cc2ccccc2)COC1(C)C (centres unmarked),-73.4
5,N/C(=N\OC(=O)c1cccc(Br)c1)c1ccc([N+](=O)[O-])cc1,17.7
6,Cn1c(=O)n(CCCO)c(=O)c2c1nc1n2CCCN1Cc1ccccc1,-9.65
7,COc1ccccc1NC(=O)Nc1nn(C)c2cccc(OC)c12,2.03
8,COc1ccc(SC[C@H](Cc2ccccc2)N2CCN(CCc3ccccc3)CCC2=O)cc1,-74.6
9,Cc1cccc(N2CCc3c2nc2ccccc2c3N)c1.Cl,-61.9
10,COc1cccc(NC(=O)CSc2ccc3nnc(-c4cccnc4)n3n2)c1,-37.5
11,O=C(O)c1cnc(-c2ccccc2)nc1Sc1ccccc1,14.2
12,CCn1c(CNC(=O)c2ccc(OC)c(OC)c2)nnc1SCC(=O)Nc1ccccc1,-21.5
13,COc1cccc(/C=C2\SC(=S)N(CCC(=O)NCCc3ccc(O)cc3)C2=O)c1,3.18
14,Cn1c(=O)c2c(nc(NCc3ccco3)n2CC(O)CO)n(C)c1=O (centres unmarked),22.1
15,Cc1cc(=O)n2c3ccccc3n(CC(O)CN3CCCC3)c2c1C#N (centres unmarked),-44.8
16,Cc1ccc(CN2CCN(/N=C/c3ccc(C(=O)O)cc3)CC2)cc1,5.6
17,O=C(CN1CCN(c2cccc(C(F)(F)F)c2)CC1)N(C1CC1)C1CCS(=O)(=O)C1 (centres unmarked),-29.2
18,Cc1cc(C)c(C(=O)O)c(Cl)n1,5.94
19,CN1CCN(NC(=O)c2cc(-c3ccccn3)nc3ccccc23)CC1,14
20,CCOC(=O)c1cc2nc(-c3ccccc3)cc(C)n2n1,5.61
21,O=C(Nc1ccccc1)c1ccc(S(=O)(=O)NCc2ccco2)cc1,-11.6
22,COc1ccc(C(=O)/C=C/N(C)C)cc1OC,7.92
23,Clc1ccc(-c2cnc3n2CCC3)cc1,-23.1
24,NC(=O)c1ccc(NC(=O)CN2CCN(c3ccc(Cl)cc3)CC2)cc1,-51.3

row,SMILES,"hERG current change (%, negative = inhibition) at 10uM [%]"
1,COc1ccccc1CNC(=O)CCS(=O)(=O)c1ccc2c(c1)CC(C)N2C(=O)C1CC1 (centres unmarked),15
2,NC(=O)c1ccc(NC(=O)CN2CCN(c3ccccc3)CC2)cc1,12.6
3,Cn1c(=O)c([N+](=O)[O-])c(NCc2ccccc2)c2ccccc21,9.94
4,CCNC(=O)C(C)Oc1ccc(Cl)cc1Cl (centres unmarked),9.68
5,CCNC(=O)O/N=C(\C)c1sc(-c2ccccc2)nc1C,-11.2
6,c1ccc(CNc2ncnc3sccc23)cc1,9.9
7,COc1cc(C(=O)NC(=S)Nc2ccc3oc(=O)ccc3c2)cc(OC)c1OC,9.8
8,O=C(CNC(=O)c1ccco1)OCc1cccc(Cl)c1,-7.25
9,Clc1ccc(-n2ncc3c(NCc4ccccn4)ncnc32)cc1,4.15
10,CCC1Oc2ccc(C)cc2N(CC(=O)N2CCN(c3ccc(F)cc3)CC2)C1=O (centres unmarked),-54.1
11,COCCN1CCN(Cc2cn(C)nc2-c2cccc(Cl)c2)CC1,-15.7
12,CCN1CCC(N2CCN(c3ccc(Cl)cc3)CC2)CC1,-18.8
13,C=CCNC(=S)/N=c1/ccccn1C,-5.42
14,COc1cc(C(=O)Nc2ccc3nc(N4CCN(C)CC4)cc(C)c3c2)cc(OC)c1OC,-38.7
15,Cc1cccc(C(=O)N2CCCC(Nc3ccc(C(C)C)cc3)C2)n1 (centres unmarked),0.95
16,COc1cc(/C=N/NC(=O)C(=O)NCc2cccnc2)cc(OC)c1OC,5.17
17,COc1ccc(Cn2c(O)c(C=Nc3ccc(O)cc3)c3ccccc3c2=O)cc1,1.27
18,CSCCC(=O)N1CCCC(CO)(CCCc2ccccc2)C1 (centres unmarked),-8.88
19,CC(C)(C)[C@H]1C=C(C(=O)N2CCN(Cc3ccc4c(c3)OCO4)CC2)O[C@@H](OCc2ccc(CO)cc2)C1,-33.7
20,CCN(CC)S(=O)(=O)c1ccc(N2CCN(C)CC2)c(NC(=O)c2cc(=O)c3ccccc3o2)c1,-18.4
21,CS(=O)(=O)Nc1cccc(C2=NN(C(=O)c3ccco3)C(c3ccco3)C2)c1 (centres unmarked),-2.88
22,CCOC(=O)CC(C#N)c1cn(C)c2ccccc12 (centres unmarked),-17.8
23,CCc1nnc(NC(=O)c2ccc(S(=O)(=O)N(CC)Cc3ccccc3)cc2)o1,-12.9
24,O=C(c1ccccc1)N1CCN(C(=O)c2ccc(OC(F)(F)F)cc2)CC1,-62.8

row,SMILES,"hERG current change (%, negative = inhibition) at 10uM [%]"
1,CCC(=O)c1ccc(OCC(O)Cn2nc(C)cc2C)cc1 (centres unmarked),-7.44
2,C=CCn1c(=O)c2c(nc3n2CCN3c2cccc(Cl)c2C)n(C)c1=O,-15
3,Cc1nc(N2CCN(c3ccccn3)CC2)c2c(C)c(C(=O)Nc3ccc(F)c(Cl)c3)sc2n1,14.2
4,CCn1cc(C(=O)NC2CCCCCC2)c(=O)c2cc(S(=O)(=O)N3CCCCC3)ccc21,8.24
5,COc1ccc(CNC(=O)C[C@H]2C(=O)N(Cc3ccccc3)C[C@@H]2Cc2ccccc2)cc1,2.76
6,O=C1CCN(Cc2ccc(Br)cc2)CCN1[C@H](CO)c1ccccc1,-3.45
7,C#Cc1ccc([C@@H]2C=C(C(=O)N3CCN(Cc4ccccc4)CC3)O[C@H](OCCCCO)C2)cc1,-56
8,CS(=O)(=O)Nc1ccc(C2=NN(C(=O)c3ccco3)C(c3cccc(F)c3)C2)cc1 (centres unmarked),-78.3
9,CN(Cc1ccccc1)S(=O)(=O)c1ccc(N2CCCC2=O)cc1,-12.7
10,CC[C@H](C)[C@H](NC(N)=O)C(=O)NCCc1ccc(OC)cc1,-0.532
11,O=C(CN1CCOCC1)Nc1cc(C(F)(F)F)ccc1Cl,-0.356
12,CCCCN(C(=O)c1ccc2ccccc2c1)c1c(N)n(CCCC)c(=O)[nH]c1=O,8.11
13,O=C(c1cccc([N+](=O)[O-])c1)N1CCN(Cc2ccc3c(c2)OCO3)CC1,-44.3
14,COc1ccccc1N1CCN(C2CCCN(Cc3cc(F)cc(F)c3)C2)CC1 (centres unmarked),-6.62
15,Cc1cc(C)cc(NC(=O)COC(=O)CCCC2=NS(=O)(=O)c3ccccc3N2)c1,-55.9
16,O=C(CSc1nc(=O)n(CCCN2CCOCC2)c2c1CCCC2)Nc1cccc(F)c1,-56.2
17,Cc1nn2c(C(F)(F)F)c3c(nc2c1-c1ccccc1)CCC3,19.1
18,Br.Cc1ccc(Nc2nc(-c3c(C)nc4ccccn34)cs2)cc1,-62.7
19,CC(=O)Nc1ccc(Nc2nc(C)nc3c2oc2ccccc23)cc1,13.4
20,Cn1nnnc1SCC(=O)N1CCOCC1,16.2
21,COc1ccc(C(=O)N2CCN(Cc3cn[nH]c3-c3ccc(OC)cc3F)CC2)cc1,-38.3
22,Cc1cc(C)n(-c2nc3c(c(=O)[nH]c(=O)n3C)n2CC(O)COc2ccc(Cl)cc2Cl)n1 (centres unmarked),-3.56
23,Br.Cc1ccc(C(=O)Cn2c(=N)n(N)c3ccccc32)cc1,-14.7
